Inconclusive results are not listed. A number with no mark means an inactive call. Active and inactive are the calls of the source. The call rests on the fitted dose curve; in most records, active means well fitted inhibition curve with a large enough effect; inconclusive means small, poorly fitted or top-dose-only effect; inactive means flat fitted curve, though single readings scatter.

One assay relates to 3D7. Put plainly: qHTS profiling for inhibitors of Plasmodium falciparum proliferation (AID 504749). Further: nearly all actives have a fitted effect of over 60% in size.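 On activity, negative = inhibition: 0% = DMSO vehicle and full inhibition = artemisinin control.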 Conditions: P. falciparum in erythrocytes, SYBR Green DNA, 72 h; series mostly up to 28.7 µM. In a few lines: (§1)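 P. falciparum-infected erythrocytes (0.3% parasitemia, 2.5% hematocrit) incubated with compound 72 h at 37 C, 5% CO2. Parasite DNA detected by SYBR Green after lysis, overnight at room temperature; normalised to 0.29 uM artemisinin and DMSO.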

Another assay deals with 7G8. Described as above. Conditions: P. falciparum in erythrocytes, SYBR Green DNA, 72 h; series mostly up to 28.7 µM. In a few lines:
as §1

In a further assay the test system is AS120. The assay is described as above. Conditions: P. falciparum in erythrocytes, SYBR Green DNA, 72 h; series mostly up to 28.7 µM. In a few lines:
as §1

A further assay concerns ATS189. Described as above. Conditions: P. falciparum in erythrocytes, SYBR Green DNA, 72 h; series mostly up to 28.7 µM. In a few lines:
as §1

The subject of another assay is CP185. The assay is described as above. Conditions: P. falciparum in erythrocytes, SYBR Green DNA, 72 h; series mostly up to 28.7 µM. Summed up: as §1
The next assay has as its system CP203. The description is as above. Conditions: P. falciparum in erythrocytes, SYBR Green DNA, 72 h; series mostly up to 28.7 µM. Summed up:
as §1

Another assay deals with CP217. The description is as above. Conditions: P. falciparum in erythrocytes, SYBR Green DNA, 72 h; series mostly up to 28.7 µM. Summed up: as §1
The next assay concerns C2A. The description is as above. Conditions: P. falciparum in erythrocytes, SYBR Green DNA, 72 h; series mostly up to 28.7 µM. Summed up: as §1
For a further assay, the system named is CP191. The assay is described as above. Conditions: P. falciparum in erythrocytes, SYBR Green DNA, 72 h; series mostly up to 28.7 µM. In a few lines:
as §1

In a further assay the test system is CP194. The description is as above. Conditions: P. falciparum in erythrocytes, SYBR Green DNA, 72 h; series mostly up to 28.7 µM. Summed up:
as §1

Experiment in assay [1]: as above
Conditions: P. falciparum in erythrocytes, SYBR Green DNA, 72 h; for activity, negative = inhibition: at 28.7 µM (top of the series). Summed up:
as §1

The test system of another assay is CP192. The description is as above. Conditions: P. falciparum in erythrocytes, SYBR Green DNA, 72 h; series mostly up to 28.7 µM. Summed up: as §1
Another assay relates to CP201. The description is as above. Conditions: P. falciparum in erythrocytes, SYBR Green DNA, 72 h; series mostly up to 28.7 µM. Summed up: as §1
The subject of the next assay is CP211. Described as above. Conditions: P. falciparum in erythrocytes, SYBR Green DNA, 72 h; series mostly up to 28.7 µM. Summed up: as §1
A further assay deals with AA1029. The description is as above. Conditions: P. falciparum in erythrocytes, SYBR Green DNA, 72 h; series mostly up to 28.7 µM. Summed up:
as §1

For the next assay, the system named is ATS95. The description is as above. Conditions: P. falciparum in erythrocytes, SYBR Green DNA, 72 h; series mostly up to 28.7 µM. Summed up: as §1
A further assay concerns CP215. The assay is described as above. Conditions: P. falciparum in erythrocytes, SYBR Green DNA, 72 h; series mostly up to 28.7 µM. In a few lines: as §1
Potency means the concentration at half of the fitted maximal effect.

For the compound `CC(C)(C)C(=O)C(Oc1ccc(Cl)cc1)n1ccnc1` (stereo not drawn), the Potency in the assay on 3D7 is 10 µM (active); with 7G8 it was 7.94 µM (active); in the assay with AS120, 10 µM (active); with ATS189 it was 8.91 µM (active); in the assay with CP203 it was 13.5 µM (active); in the assay with CP217 it was 10 µM (active). The Potency entry with CP185 is “inactive”.

For the compound `CC(C(O)c1ccc(O)cc1)N1CCC(Cc2ccccc2)CC1` (stereo not drawn), the Potency in the assay with 7G8 is 8.91 µM (active); in the assay with AS120, 8.91 µM (active); in the assay with ATS189, 11.2 µM (active); in the assay with C2A, 10 µM (active); with CP185 it was 8.91 µM (active); in the assay on CP191, 7.94 µM (active). The Potency was 15.1 µM (active) with CP194 and 12 µM (active) in the assay on CP203.

Regarding `CC(CN1c2ccccc2Sc2ccccc21)N(C)C` (stereo not drawn), the activity, negative = inhibition in [1] (parasite line A) is 8.14%; in assay [1] (parasite line B), -0.843%. The Potency entry in the assay with 3D7, in the assay with ATS189, in the assay with C2A, in the assay on CP185, in the assay with CP191 and with CP192 was “inactive” throughout. Moreover, the Potency entry in the assay on CP194, in the assay with CP201, in the assay on CP211 and in the assay on CP217 was “inactive” each time. Besides, the Potency in the assay on 7G8 is 8.91 µM (active).

Take `NC(=O)N/N=C/c1ccc([N+](=O)[O-])o1`: the values for the Potency (in [1] (parasite line A); in the assay on 3D7; in the assay on 7G8) were 12.6 µM (active), 8.91 µM (active) and 10 µM (active), respectively. Further, the Potency result with CP192 and with CP211 was “inactive” throughout.

For `Oc1ccc(C(O)CNCCCCCCNCC(O)c2ccc(O)c(O)c2)cc1O` (stereo not drawn), the Potency with 7G8 is 3.55 µM (active).

`CCCCOC(=O)c1ccc(O)cc1`: the activity, negative = inhibition in assay [1] (parasite line A) is 8.74%; in assay [1] (parasite line B) it was 8.94%. For the same compound, the Potency result in the assay on 3D7, in the assay with AA1029, in the assay on AS120, with ATS189, in the assay on ATS95 and in the assay on C2A was “inactive” throughout. The Potency result with CP185, with CP191, in the assay on CP192, in the assay on CP194, in the assay with CP201 and with CP203 was “inactive” each time. Also, the Potency entry in the assay on CP211, in the assay with CP215 and in the assay with CP217 was “inactive” each time.

`CCCCCCCCCCCCCCCC(=O)NCCO`: the results for the activity, negative = inhibition in assay [1] (parasite line A) and in assay [1] (parasite line B) were 5.7% and 4.77%, respectively. For the same compound, the Potency result in the assay on 3D7, with AA1029, in the assay on AS120, with ATS189, in the assay with ATS95 and with C2A was “inactive” each time. Moreover, the Potency entry in the assay on CP185, in the assay on CP191, with CP192, with CP194, in the assay on CP201 and with CP203 was “inactive” in each case. The Potency entry in the assay on CP211, in the assay on CP215 and in the assay on CP217 was “inactive” each time.

As for `O=S(=O)(O)c1cc(I)c(O)c2ncccc12`, the activity, negative = inhibition in [1] (parasite line A) is 12%; in [1] (parasite line B), -2.06%. Besides, the Potency result in the assay with 3D7, with AA1029, in the assay on AS120, with ATS189, with ATS95 and in the assay on C2A was “inactive” in each case. Also, the Potency entry with CP185, in the assay with CP191, in the assay on CP192, in the assay on CP194, in the assay on CP201 and in the assay with CP211 was “inactive” throughout. In addition, the Potency result with CP215 and in the assay with CP217 was “inactive” in each case.

As for `CN1CCCCC1CCN1c2ccccc2Sc2ccc(S(C)=O)cc21` (stereo not drawn), the activity, negative = inhibition is -4.2% in [1] (parasite line A) and 5.63% in assay [1] (parasite line B). In addition, the Potency result with 3D7, with CP185, in the assay on CP192, in the assay with CP201 and with CP217 was “inactive” in each case. In addition, the Potency in the assay on 7G8 was 10 µM (active); in the assay with CP215, 15.1 µM (active).

In the case of `Cc1ccc2nc(N)[nH]c(=O)c2c1Sc1ccncc1`, the Potency is 7.94 µM (active) in assay [1] (parasite line A); 11.2 µM (active) in [1] (parasite line B); 5.62 µM (active) in the assay with 7G8; 11.2 µM (active) in the assay on AA1029; 4.47 µM (active) in the assay on AS120; 8.91 µM (active) with ATS189. For the same compound, the Potency with C2A is 11.2 µM (active); with CP185, 5.01 µM (active); in the assay with CP191, 2.51 µM (active). The Potency result in the assay with CP192, with CP194, with CP201 and with CP203 was “inactive” each time.

As for `COC(=O)C1=C(C)NC(C)=C(C(=O)OC)C1c1ccccc1[N+](=O)[O-]`, the activity, negative = inhibition in assay [1] (parasite line A) was -7.51%; in assay [1] (parasite line B) it was -24%. For the same compound, the Potency result with 3D7, with AA1029, in the assay on AS120, in the assay on ATS189, in the assay with ATS95 and in the assay with C2A was “inactive” in each case. The Potency entry with CP185, in the assay on CP191, in the assay with CP192, in the assay with CP194, in the assay with CP201 and in the assay on CP203 was “inactive” throughout. In addition, the Potency entry in the assay with CP211, in the assay on CP215 and in the assay on CP217 was “inactive” each time.

The values above are taken from PubChem BioAssay (NCATS).
